# Data reported in the supplement of paper PMC9135407.
# Values joined by “and” are separate entries in the source; they are usually repeats but may differ in a detail not shown here. Identical values can stand only once. Counter-ions that a name gives are not always drawn. In all, about 5,800 compounds went through this assay and about 620 (11%) showed activity. This is one part of a sample in which actives are shown more often than they occur. Values without a mark were called inactive.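 The calls were made as follows: active = score above a cut-off or among the top three wells of a plate; in these data no inactive exceeds 0.85.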
# Tested on: primary human hepatic stellate cells (donor 1)
# Test: scaled lipid accumulation score (0 = DMSO-like, 1 = nortriptyline-like); higher = stronger HSC inactivation (lipid re-accumulation), active = hit call of the paper
# Conditions: 48 h
# Procedure: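 Primary lipid accumulation screen in primary human hepatic stellate cell myofibroblasts (donor 1, passage 8) in 384-well plates. 100 nL of library compound was pin-transferred into 30 µL medium in duplicate, and cells were treated for 48 h. The 'Scaled' score combines distance from plate baseline, toxicity and reproducibility penalties, and is normalised to nortriptyline (positive) and DMSO (negative) controls on each plate. A hit is defined as scaled >0.85 or among the top 3 wells per plate.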
# [1] = library stock concentration: 1 mM
# [2] = library stock concentration: 10 mM
# [3] = library stock concentration: 3.33 mM
# [4] = library stock concentration: 80 uM
# [5] = library stock concentration: 400 uM
# [6] = library stock concentration: 2 mM
compound,measurement,setting,value
CCCCCC(=O)/C=C/[C@H]1[C@H](O)CC(=O)[C@@H]1CCCCCCC(=O)O [15-keto Prostaglandin E1],scaled lipid accumulation score,[1],≤ 0
O=C(Nc1ccc([N+](=O)[O-])cc1O)Nc1ccccc1Br,scaled lipid accumulation score,[1],≤ 0
same,scaled lipid accumulation score,[2],0.317
O[C@@H](COc1cccc2ncccc12)CN1CCN(C2c3ccccc3[C@@H]3[C@H](c4ccccc42)C3(F)F)CC1 (stereo partly specified),scaled lipid accumulation score,[3],0.206
same,scaled lipid accumulation score,[2],0.837
CCC(C)N(C)C(=O)c1cc2ccccc2c(-c2ccccc2Cl)n1 (stereo unspecified),scaled lipid accumulation score,[2],0.007 and ≤ 0
CC(C)(F)C[C@H](N[C@@H](c1ccc(-c2ccc(S(C)(=O)=O)cc2)cc1)C(F)(F)F)C(=O)NC1(C#N)CC1 [Odanacatib (MK-0822)],scaled lipid accumulation score,[3],≤ 0
same,scaled lipid accumulation score,[2],≤ 0
"CC(C)CCOc1ccc(N)cc1 [CP 24,879 (hydrochloride)]",scaled lipid accumulation score,[1],≤ 0
CN(C)CCOc1ccc(-c2nc(-c3ccncc3)c(-c3ccc4c(c3)CCC4=NO)[nH]2)cc1,scaled lipid accumulation score,[3],1.06 (active)
CN(C)CCOc1ccc(-c2nc(-c3ccncc3)c(-c3ccc4c(c3)CC/C4=N\O)[nH]2)cc1,scaled lipid accumulation score,[4],0.074
same,scaled lipid accumulation score,[5],0.325 and 0.619
same,scaled lipid accumulation score,[6],0.7 and 0.684
same,scaled lipid accumulation score,[2],0.476 and 0.423 and 0.307
OCCn1cc(-c2ccc3c(c2)CC/C3=N\O)c(-c2ccncc2)n1,scaled lipid accumulation score,[4],0.006
same,scaled lipid accumulation score,[5],0.086
same,scaled lipid accumulation score,[6],≤ -0.009
same,scaled lipid accumulation score,[3],0.041
same,scaled lipid accumulation score,[2],≤ 0 and ≤ -0.009
"CCCCCC(O)CCC1C(O)CC(=O)C1CCCCCCC(=O)O [13,14-dihydro-15(R)-Prostaglandin E1]",scaled lipid accumulation score,[1],≤ 0
"CCCCCC(O)CCC1C(O)CC(=O)C1CCCCCCC(=O)O (stereo unspecified) [13,14-dihydro Prostaglandin E1]",scaled lipid accumulation score,[1],≤ 0
COc1ccc(-c2nc(-c3ccc(-c4cccc(Cl)c4)o3)[nH]c2-c2ccc(OC)cc2)cc1 [Neurodazine],scaled lipid accumulation score,[1],0.352
same,scaled lipid accumulation score,[2],0.113
CC(=O)OC1CC2CCC1(C)C2(C)C (stereo unspecified),scaled lipid accumulation score,[2],≤ 0
Cc1cc(C=C2C(=O)C=CC2=O)cc(C)c1O [listing 1 of 2 here],scaled lipid accumulation score,[4],≤ -0.001
same,scaled lipid accumulation score,[5],≤ -0.001
same,scaled lipid accumulation score,[6],0.593
same,scaled lipid accumulation score,[3],0.464
Cc1cc(C=C2C(=O)C=CC2=O)cc(C)c1O [listing 2 of 2 here],scaled lipid accumulation score,[2],0.924 (active)
CCCCCCCCCCCCCCCCOCC(COP(=O)(O)OCC[N+](C)(C)C)OCC (stereo unspecified) [2-O-ethyl PAF C-16],scaled lipid accumulation score,[1],≤ 0
CC(=O)NC(C(=O)O)c1ccccc1 (stereo unspecified),scaled lipid accumulation score,[2],≤ 0
CC(=O)Nc1ccc([C@H](C)C(=O)Nc2ncc(C(C)C)s2)cc1,scaled lipid accumulation score,[5],≤ -0.005
same,scaled lipid accumulation score,[6],0.175
same,scaled lipid accumulation score,[2],0.348
CC(C)C(=O)Nc1ncc(-c2cc(C(F)F)nn2-c2c(Cl)cccc2Cl)s1,scaled lipid accumulation score,[2],1.1 (active)
CC(C)(C)c1cc(NC(=O)Nc2ccc(-c3cn4c(n3)sc3cc(OCCN5CCOCC5)ccc34)cc2)no1 [Quizartinib  (AC220) (2 mM)],scaled lipid accumulation score,[6],1.02 (active)
Cc1ccc(-n2nc(C(C)(C)C)cc2NC(=O)Nc2ccc(OCCN3CCOCC3)c3ccccc23)cc1 [BIRB 796 (Doramapimod)],scaled lipid accumulation score,[3],0.017
same,scaled lipid accumulation score,[2],≤ 0
CC(C)(C)c1cc(NC(=O)Nc2ccc(-c3cn4c(n3)sc3cc(OCCN5CCOCC5)ccc34)cc2)no1 [Quizartinib  (AC220) (0.4 mM)],scaled lipid accumulation score,[5],≤ -0.005
CC(C)(C)c1cc(NC(=O)Nc2ccc(-c3cn4c(n3)sc3cc(OCCN5CCOCC5)ccc34)cc2)no1,scaled lipid accumulation score,[4],≤ 0
same,scaled lipid accumulation score,[5],≤ 0
same,scaled lipid accumulation score,[6],0.142
same,scaled lipid accumulation score,[2],0.292
CC(C)(C)c1cc(NC(=O)Nc2ccc(-c3cn4c(n3)sc3cc(OCCN5CCOCC5)ccc34)cc2)no1 [Quizartinib  (AC220) (10 mM)],scaled lipid accumulation score,[2],1.7 (active)
O=C(Cc1ccc(-c2ccc(OCCN3CCOCC3)cc2)cn1)NCc1ccccc1,scaled lipid accumulation score,[4],0.076
same,scaled lipid accumulation score,[5],0.268
same,scaled lipid accumulation score,[6],0.077
same,scaled lipid accumulation score,[3],0.093
same,scaled lipid accumulation score,[2],0.076 and 0.499
CC(C)(C)c1cc(NC(=O)Nc2ccc(-c3cn4c(n3)sc3cc(OCCN5CCOCC5)ccc34)cc2)no1 [Quizartinib (AC220)] [listing 1 of 2 here],scaled lipid accumulation score,[2],1.15 (active)
Cc1ccc(-n2nc(C(C)(C)C)cc2NC(=O)Nc2ccc(OCCN3CCOCC3)c3ccccc23)cc1,scaled lipid accumulation score,[4],≤ -0.009
same,scaled lipid accumulation score,[5],≤ -0.009
same,scaled lipid accumulation score,[6],0.044
same,scaled lipid accumulation score,[2],≤ -0.009
CC(C)(C)c1cc(NC(=O)Nc2ccc(-c3cn4c(n3)sc3cc(OCCN5CCOCC5)ccc34)cc2)no1 [Quizartinib (AC220)] [listing 2 of 2 here],scaled lipid accumulation score,[3],0.288
"C=C1CCC(O)C/C1=C\C=C1\CCCC2(C)C1CCC2C(C)CCC(O)C(C)(C)O (stereo unspecified) [24,25-Dihydroxyvitamin D3]",scaled lipid accumulation score,[1],0.016
O=C(O)CCC/C=C\C[C@H]1C(=O)C[C@@H](O)[C@@H]1/C=C/[C@@H](O)COc1ccccc1 [16-phenoxy tetranor Prostaglandin E2],scaled lipid accumulation score,[1],≤ 0
CCCCCCCCCCCCCCCCCCCCCCCC(=O)NCCS(=O)(=O)O [N-Lignoceroyl Taurine],scaled lipid accumulation score,[1],0.009
CCCCCC(O)C=CC1C(O)CC(O)C1CC=CCCCC(=O)O (stereo not drawn) [8-epi-Prostaglandin F2a],scaled lipid accumulation score,[1],≤ -0.021
O=C(Cc1ccccc1)Nc1nc2ccc(Cl)cc2c2nc(-c3ccco3)nn12,scaled lipid accumulation score,[2],0.596
CC(C)NC[C@@H](C(=O)N1CCN(c2ncnc3c2[C@H](C)C[C@H]3O)CC1)c1ccc(Cl)cc1 [listing 1 of 2 here],scaled lipid accumulation score,[2],0.881 (active)
CC(C)NC[C@@H](C(=O)N1CCN(c2ncnc3c2[C@H](C)C[C@H]3O)CC1)c1ccc(Cl)cc1 [listing 2 of 2 here],scaled lipid accumulation score,[4],≤ -0.016
same,scaled lipid accumulation score,[5],≤ -0.016
same,scaled lipid accumulation score,[6],0.083
same,scaled lipid accumulation score,[3],0.174
same,scaled lipid accumulation score,[2],0.257
"CCCCCCCC/C=C\CCCCCCCC(=O)OCC(CO)OC(=O)CCCCCCC/C=C\CCCCCCCC (stereo unspecified) [1,2-Dioleoyl-glycerol (18:1)]",scaled lipid accumulation score,[1],0.004
COc1cc(N2CCC(C(N)=O)CC2)ccc1Nc1nc(N)c(Cl)c(Nc2ccccc2S(=O)(=O)C(C)C)n1,scaled lipid accumulation score,[4],≤ 0
same,scaled lipid accumulation score,[5],≤ 0
same,scaled lipid accumulation score,[6],0.025
same,scaled lipid accumulation score,[2],0.537
O=C(O)CCCCCCC1C(=O)NC(=O)N1CCC(O)C1CCCCC1 (stereo unspecified),scaled lipid accumulation score,[1],≤ 0
COc1cc(OC)c(C(=O)CCCCN2CCC3(CC2)NC(=O)NC3=O)cc1NS(=O)(=O)c1ccc(C(F)(F)F)cc1.Cl,scaled lipid accumulation score,[2],0.941 (active)
O=C(O)CN(CC(=O)O)Cc1cc2c(cc1O)Oc1cc(O)c(CN(CC(=O)O)CC(=O)O)cc1C21OC(=O)c2ccccc21 [Calcein],scaled lipid accumulation score,[2],0.169
COc1ccc2c(c1)c(CC(=O)Oc1ccc(-c3cc(=S)ss3)cc1)c(C)n2C(=O)c1ccc(Cl)cc1,scaled lipid accumulation score,[1],≤ 0
COC(=O)[C@H](Cc1ccccc1)NC(=O)/C=C/c1ccc(O)cc1,scaled lipid accumulation score,[1],0.011
C[C@H](NC(=O)CCc1nc2ccccc2c(=O)[nH]1)c1ccccc1,scaled lipid accumulation score,[3],≤ -0.009
same,scaled lipid accumulation score,[2],≤ 0
"CCCCCC#CCC#CCC#CCCCCCCC(=O)O [8,11,14-Eicosatriynoic Acid]",scaled lipid accumulation score,[1],≤ 0
CC(C)C[C@H](NC(=O)[C@@H](COC(C)(C)C)NC(=O)[C@H](Cc1ccc(O)cc1)NC(=O)[C@H](CO)NC(=O)[C@H](Cc1c[nH]c2ccccc12)NC(=O)[C@H](Cc1cnc[nH]1)NC(=O)[C@@H]1CCC(=O)N1)C(=O)N[C@@H](CCCNC(=N)N)C(=O)N1CCC[C@H]1C(=O)NNC(N)=O [Goserelin acetate],scaled lipid accumulation score,library stock concentration: 1.6 mM,≤ -0.006
CC(C)C[C@H](NC(=O)[C@@H](COC(C)(C)C)NC(=O)[C@H](Cc1ccc(O)cc1)NC(=O)[C@H](CO)NC(=O)[C@H](Cc1c[nH]c2ccccc12)NC(=O)[C@H](Cc1cnc[nH]1)NC(=O)[C@@H]1CCC(=O)N1)C(=O)N[C@@H](CCCNC(=N)N)C(=O)N1CCC[C@H]1C(=O)NNC(N)=O,scaled lipid accumulation score,library stock concentration: 9.6 mM,0.046
"CCCCCCCC(=O)OC[C@H](CO)OC(=O)CCCCCCC [1,2-Dioctanoyl-SN-glycerol]",scaled lipid accumulation score,[1],≤ -0.021
"CCCCCCCC(=O)OC[C@H](CO)OC(=O)CCCCCCC [1,2-Dioctanoyl-sn-glycerol]",scaled lipid accumulation score,[1],0.009
Br.Br.CN(C)CCCc1cc(C(=O)Nc2ccc(-c3ccncc3)cc2)ccc1O,scaled lipid accumulation score,[2],1.13 (active)
Cc1ccc(NC(=O)c2cccc(N(C)C)c2)cc1NC(=O)c1ccc(O)cc1,scaled lipid accumulation score,[2],≤ -0.004
COc1ccc(NC(=O)c2ccc(-c3ccc(-c4noc(C)n4)cc3C)cc2)cc1OCCN(C)C,scaled lipid accumulation score,[2],0.491
CC(C)CCCC(C)N (stereo unspecified) [Octodrine],scaled lipid accumulation score,library stock concentration: 15.5 mM,0.024
CCC(CC)CC1(C(=O)Nc2ccccc2SC(=O)C(C)C)CCCCC1,scaled lipid accumulation score,[3],≤ 0
same,scaled lipid accumulation score,[2],≤ 0
Cc1nc(-c2ccc(C(F)(F)F)cc2)sc1C(=O)NCc1ccc(OC(C)(C)C(=O)O)cc1,scaled lipid accumulation score,[1],≤ 0
CN(C)CCC=C1c2ccccc2CCc2ccccc21 [Annoyltin],scaled lipid accumulation score,[2],0.841
CN(C)CCC=C1c2ccccc2COc2ccccc21 [Doxepin hydrochloride],scaled lipid accumulation score,,0.633
same,scaled lipid accumulation score,[2],0.495 and 0.707 and 0.72
CN(C)CCC=C1c2ccccc2CCc2ccccc21 [Amitriptyline hydrochloride],scaled lipid accumulation score,library stock concentration: 6.4 mM,0.347
same,scaled lipid accumulation score,[2],0.6
CN(C)CCC=C1c2ccccc2CCc2ccccc21 [Amitriptyline HCl],scaled lipid accumulation score,[3],0.187
CN(C)CCC1(c2ccc(Cl)cc2)Cc2ccccc2C(=O)O1 (stereo unspecified),scaled lipid accumulation score,[2],0.575
CN(C)CC/C=C1/c2ccccc2COc2ccc(CC(=O)O)cc21 [Olopatadine HCl],scaled lipid accumulation score,[3],≤ 0
same,scaled lipid accumulation score,[2],≤ 0
CN(C)CCC=C1c2ccccc2CCc2ccccc21.Cl [Amitriptyline HCl],scaled lipid accumulation score,[2],0.863 (active)
CN(C)CCC=C1c2ccccc2COc2ccccc21 [Doxepin],scaled lipid accumulation score,[2],0.731
C(=C/CCN(C)C)(/c1c2cccc1)\c3c(cccc3)CC2.Cl [Amitriptyline hydrochloride],scaled lipid accumulation score,[2],1.11 (active)
CN(C)CC/C=C1/c2ccccc2COc2ccc(CC(=O)O)cc21,scaled lipid accumulation score,[2],≤ 0
CN(C)CC/C=C1/c2ccccc2COc2ccc(CC(=O)O)cc21 [Olopatadine],scaled lipid accumulation score,library stock concentration: 5.9 mM,≤ -0.006
CN(C)CC/C=C1/c2ccccc2COc2ccccc21.Cl [Doxepin hydrochloride],scaled lipid accumulation score,library stock concentration: 6.3 mM,1.34 (active)
CN(C)CCC=C1c2ccccc2CCc2ccccc21 [Amitryptiline hydrochloride],scaled lipid accumulation score,,0.821
